# Screens as filed in PubChem BioAssay.
# In the library only some 1.8% were active in any assay of this set; here they are far more common.
# p53ts 32C tox = cytotoxicity in p53ts cells at permissive temperature. H1299-p53A138V at 32C, ATP luminescence viability, 24 h. Potency, µM (top dose mostly 46.1 µM), inactives show top-dose activity change, negative = cytotoxicity, actives largely listed as cytotoxic. actives 0.93% (n = 130,000);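 note: 0% = DMSO and -100% = full killing by reference compound; nearly all actives have a fitted effect of over 55% in size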
#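 Viability by ATPlite luminescence after 24 h compound treatment (up to 46 uM) at the permissive 32C. Cells are H1299 carrying p53 A138V. Scale runs from DMSO basal to 100 uM tamoxifen as full kill; AC50 from Hill fits.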
# IkB signaling = suppresses IkB signaling in ABC-DLBCL reporter cells | Potency, µM (doses to about 57.1 µM), inactives show at the highest dose IkBa stabilization activation | actives 0.04% (n = 110,000) | ABC-DLBCL IkBa-CBG/CBR dual luciferase ratio, 4 h; response scale: scaled: untreated 0%, proteasome inhibitor 100% | AID 445; active = well fitted curve in the direction sought with a large enough effect in the signal ratio, not every such curve was filed as active; inconclusive = small, poorly fitted or top-dose-only effect, or a change in a side signal; the % refers to the signal ratio;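 note: the direction sought is a rising ratio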
#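 In this assay, an IκBα–CBG68 fusion accumulates when IKK-driven degradation is blocked; native CBR normalizes for cell number. OCI-Ly3 cells were treated 4 h with compound and doxycycline, then green and red light read after Chroma-Glo addition.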
# p53ts 39C kill = p53ts cell cytotoxicity, nonpermissive temperature; H1299-p53A138V viability at 39C, ATP luminescence, 24 h; Potency, µM (doses to about 46.1 µM), for inactives: at the highest dose activity change, negative = cell killing, most hits filed as cytotoxic; actives 1.5% (n = 130,000); note: % is set by controls: 0 for no effect and ±100 for the full control effect; nearly all actives have a fitted effect of over 55% in size
# Peg3 imprint = induces erasure of genomic imprints in mouse ES cells | mouse ES Peg3-LacZ reporter, beta-gal luminescence, 40 h | Potency, µM (series often up to 60.7 µM), for inactives: top-dose activity change, positive = activation, actives largely listed as activators | actives 0.02% (n = 110,000)
#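 Imprint erasure is scored as LacZ activity from the silenced maternal Peg3 allele in feeder-free female ES cells cultured 40 h with LIF. Luminescence is normalized to in-plate negative controls and fitted to the Hill equation.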
# Active calls of the source: *; ? = inconclusive; . = no result given; ! = a repeat was not active; [ ] = remark or other dose. Unless noted, calls come from the whole dose curve; as a rule, active = well fitted curve in the direction sought with a large enough effect; inconclusive = small, poorly fitted or top-dose-only effect, or another doubt; inactive = no such curve, though single readings can be large; an effect the other way counts as inactive or inconclusive. Potency is the fitted concentration of half-maximal effect.
SMILES,p53ts 32C tox,IkB signaling,p53ts 39C kill,Peg3 imprint
CCNC(=O)c1c(NC(=O)Cc2coc3cc(C)ccc23)sc2c1CCCC2,2%,-1%,-13%,-5%[10.9 µM]
O=C(Nc1ccc([N+](=O)[O-])cc1Cl)c1cc(Cl)ccc1O,?,?,4µM*,-96%
Cn1cc(S(=O)(=O)N2CCCCCC2)cc1C(=O)N1CCN(c2ccccc2F)CC1,-1%,-1%,-8%,-8%[10.9 µM]
COC(=O)c1ccc(Cn2c(SCc3ccccc3)nc3ccncc32)cc1,?,?,?,22%[10.9 µM]
O=C(CN1C(=O)CCc2cc(S(=O)(=O)N3CCOCC3)ccc21)NCc1ccc(F)cc1,-5%,1%,-6%,-6%[10.9 µM]
c1cncc(-c2nnc(-c3cccs3)o2)c1,-2%,0%,4%,-47%
O=c1c2ccccc2oc2cc(O)c([C@@H]3COC[C@@H](CO)[C@@H](O)[C@@H](O)[C@H]3O)c(O)c12,.,0%[11.4 µM],.,.
C[C@@]12CCC(=O)C=C1CC[C@H]1[C@@H]2[C@@H](O)C[C@]2(C)[C@@H]1CC[C@@]2(O)C(=O)COC(=O)C1CCCC1,6%[9.22 µM],8%[11.4 µM],22%[9.22 µM],.
CN(c1ccccc1)S(=O)(=O)c1nnc(NC(=O)c2ccccc2)s1,-23%,-1%,-17%,-18%[10.9 µM]
Clc1cccc(-n2ncc3c(NC4CCCCC4)ncnc32)c1,?,?,13µM*,-13%[10.9 µM]
O=C(OC1CCc2ccccc2C1=O)c1ccccc1O (stereo not drawn),-6%,0%,-3%,-65%
COc1ccc(CCNC(=O)Cn2nc(C)n3c(cc4occc43)c2=O)cc1OC,-8%,-1%,3%,5%[10.9 µM]
N#Cc1c(-c2ccccc2)no[n+]1[O-],?,?,16µM*,-30%
c1ccc2sc(-c3ccc4c(c3)OCO4)nc2c1,16µM*,?,7.9µM*,-94%
Cc1ccc(Nc2nnc(SCC(=O)Nc3cccc(S(=O)(=O)N4CCCCC4)c3)s2)cc1,-20%,.,11µM*,.
CC1CCN(C(=O)COC(=O)c2n[nH]c3ccccc23)CC1,?,8%,10µM*,-42%
Cc1cccc(NC(=O)C2CCCN(c3nc4ccccc4s3)C2)c1C (stereo not drawn),12%,?,-16%,-5%[10.9 µM]
COc1ccc2c(=O)c(-c3ccccc3)coc2c1,?,.,5µM*,-59%
CC(C)(C)OC(=O)N1CCC(c2c(C(=O)NCc3ccc(F)cc3)cnn2-c2ccc(F)cc2)CC1,26%,?,-1%,6%[10.9 µM]
Cc1ncoc1C(=O)Nc1ccc2c(c1)OCCO2,?,-2%,?,-94%
Cc1ccc(CNC(=O)c2ccc(NC(=O)c3nsc4ccccc34)cc2)cc1,-8%,?,-21%,-8%[10.9 µM]
CC(C)CS(=O)(=O)c1oc(-c2ccc(F)cc2)nc1S(=O)(=O)c1ccccc1,10µM*,?,2.5µM*,-42%[10.9 µM]
Cc1ccnc(NC(=O)CCC2CCCCC2)c1,13µM*,?,13µM*,-32%
Cc1ccc2nc(-c3ccc(NC(=O)c4ccc(S(C)(=O)=O)cc4)cc3)sc2c1,2%,0%,7%,?
CNCCC=C1c2ccccc2CCc2ccccc21,20µM*!,0%[11.4 µM],20µM*!,-36%
SMILES,p53ts 32C tox,IkB signaling,p53ts 39C kill,Peg3 imprint
CCCCN(C)CCNC(=O)c1cc(-c2ccc(Cl)s2)nc2ccccc12,7%,?,13µM*,-9%[10.9 µM]
c1ccc(-c2noc(-c3ccc4ccccc4c3)n2)nc1,0.32µM*,?,0.63µM*,-91%
Cc1ccc(O)c(NC(=O)c2noc3c2CCCCC3)c1,13µM*,9%,?,-35%[10.9 µM]
COc1ccccc1-c1nnc(Nc2nc3c(OC)cccc3s2)o1,4%,?,?,-58%
CCc1ccccc1N1CC(c2nc3ccccc3n2CCOc2ccc(Cl)c(C)c2)CC1=O (stereo not drawn),?,?,32µM*,-10%[10.9 µM]
Cc1ccc(-n2c(SCc3ccccc3C)nc3[nH]ncc3c2=O)cc1C,15%,?,25µM*,-12%[10.9 µM]
O[C@@H](c1cc(-c2ccccc2)nc2c1ccc1ccccc12)[C@@H]1CCCCN1,6%[9.22 µM],1%[11.4 µM],-8%[9.22 µM],.
CC(NC(=O)C1CCN(S(=O)(=O)c2ccc3c(c2)oc(=O)n3C)CC1)c1ccccc1 (stereo not drawn),1%,?,15%,-10%[10.9 µM]
COc1ccc(C(=O)Nc2ccccc2C(N)=O)cc1,13µM*,?,13µM*,-68%
Fc1cccc2sc(Nc3nnc(-c4ccccc4)o3)nc12,16µM*,?,10µM*,-51%
CCOc1ccc(C(=O)Nc2cccc(C)n2)cc1,5µM*,30%,?,.
COc1ccc(NC(=O)c2cnc[nH]2)cc1,7.9µM*,2%,13µM*,-20%[10.9 µM]
Cc1ccc(CSc2nc3ccncc3n2Cc2nc(-c3ccccc3C)oc2C)cc1,13µM*,3%,7.9µM*,-9%[10.9 µM]
[Cu].[O-]/N=C1/C(=[OH+])Nc2ccccc21.[O-]Nc1c(O)[nH]c2ccccc12,-4%[9.22 µM],0%[11.4 µM],-3%[9.22 µM],.
CCS(=O)(=O)c1ncc(Cl)c(C(=O)N(Cc2ccccc2)Cc2ccco2)n1,18µM*,?,4µM*,-48%[10.9 µM]
COC(=O)C(C(C)=O)C(=O)C(Cc1ccccc1)NC(=O)OCc1ccccc1 (stereo not drawn),-6%[9.22 µM],.,6%[9.22 µM],.
COc1ccc(C(=O)Nc2ccc3c(c2)nc2n3CCSC2)cc1,5µM*,-1%,6.3µM*,-13%
COc1cccc(-c2cc(C(=O)N3CCCCCC3)no2)c1,13µM*,?,10µM*,-65%
CCN(CC)c1ccc2cc(-c3nc4ccccc4[nH]3)c(=O)oc2c1,0.32µM*,0%,0.4µM*,-59%
Cc1cc(NC(=O)CSc2nnc(-c3ccc4c(c3)OCCO4)o2)no1,5µM*,-1%,0.79µM*,-81%
Cc1nn(C)cc1/C=C/C(=O)c1cccs1,13µM*,.,?,.
Cc1oc2ccc(O)c(CN(C)Cc3ccccc3)c2c1C(=O)Nc1ccccc1,?,?,?,-9%[10.9 µM]
COc1ccc(NC(=O)CCn2cccn2)cc1OC,2%,-1%,15%,-8%[10.9 µM]
CSc1nn(Cc2ccc(C)cc2)c(N)c1S(=O)(=O)c1ccccc1,60%,?,-13%,-2%[10.9 µM]
Cc1ccc(C)c2[nH]c(=O)c(CCNC(=O)c3cc4ccccc4o3)cc12,16%,-2%,-12%,5%
CCN1CCN(Cc2ccccc2NC(=O)Nc2ccc(C)cc2)CC1,-18%,-2%,-9%,-11%
Cc1ccccc1/C=C\C1=NCCN1,33%,7%,41%,.
